Screening results from PubChem BioAssay.
MRP resist rev = reversal of MRP1-mediated doxorubicin resistance, primary screen, H69AR cells, doxorubicin co-treatment; H69AR cells + 2 uM doxorubicin, CellTiter-Glo, 72 h; differential viability (reversal), % at 10 µM; 85,000 compounds, 0.04% hits;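 active = viability drop by adding the cancer drug above about 55%, with treated viability meeting a 40% cutoff, limit read from the data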;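 also: larger differential means the compound sensitizes cells more to doxorubicin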
sEH activator = soluble epoxide hydrolase activators, primary screen, biochemical, human sEH | Bifunctional epoxide hydrolase 2 (Homo sapiens), P34913 | purified human sEH enzymatic activity, activator screen | activation, % at 2 µM | 91,000 compounds, 0.04% hits | AID 717, 2007; in the data active = activation above about 37%
Target sequence (P34913 whole entry, looked up): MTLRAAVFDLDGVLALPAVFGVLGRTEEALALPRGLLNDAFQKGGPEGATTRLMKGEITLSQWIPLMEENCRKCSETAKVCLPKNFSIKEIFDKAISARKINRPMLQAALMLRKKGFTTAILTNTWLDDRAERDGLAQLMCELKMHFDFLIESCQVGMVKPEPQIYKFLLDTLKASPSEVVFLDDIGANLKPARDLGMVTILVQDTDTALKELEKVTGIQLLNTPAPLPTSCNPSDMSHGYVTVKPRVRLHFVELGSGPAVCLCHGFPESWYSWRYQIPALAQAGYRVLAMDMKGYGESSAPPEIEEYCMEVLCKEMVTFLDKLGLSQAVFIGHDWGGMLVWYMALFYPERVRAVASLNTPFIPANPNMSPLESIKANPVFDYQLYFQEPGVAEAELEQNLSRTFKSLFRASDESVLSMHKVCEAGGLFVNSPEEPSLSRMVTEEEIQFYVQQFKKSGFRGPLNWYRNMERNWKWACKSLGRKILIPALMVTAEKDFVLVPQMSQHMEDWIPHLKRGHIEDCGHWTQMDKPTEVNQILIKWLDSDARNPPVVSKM
sEH inh = soluble epoxide hydrolase inhibitors, primary screen, biochemical, human sEH; recombinant human sEH enzymatic activity assay; inhibition, % at 2 µM; 91,000 compounds, 0.34% hits; AID 707, 2007; in the data active = inhibition above about 80%
MRP1 act = H69AR viability gain despite doxorubicin, primary screen, MRP-1 activator project, H69AR cells, CellTiter-Glo. 140,000 compounds, 0.61% hits. viability increase, % at 10 µM. viability rescue;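 active = viability gain under doxorubicin at or above a set limit, the compound median plus 3 SD, cut at about 4.7% in these data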;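 also: MRP-1 overexpressing cells given doxorubicin 25 µM after compound pretreatment; 18-22 h compound pretreatment then 72 h with doxorubicin before readout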
A number is an active result; n = inactive; x = no result given. In the library only some 0.76% were active in any assay of this set; here they are far more common.

SMILES	MRP resist rev	sEH activator	sEH inh	MRP1 act
C/C(=N\Nc1cc(Cl)nc(C)n1)c1ccc(Cl)c(Cl)c1	x	x	x	n
COc1ccc(N2CCC(CNC(=S)Nc3cccc(OC)c3)C2)cc1 (stereo unspecified)	x	x	x	n
O=C(NC(=S)Nc1ccccc1N1CCOCC1)c1ccc(-c2cc(Cl)ccc2Cl)o1	x	x	x	14.5
COC(=O)c1ccc(OC(=O)c2ccc(OC)c(OC)c2)c(OC)c1	n	38	n	n
Cc1ccc(O)c(/C=N/NC(=O)c2[nH]ncc2Br)c1	x	x	x	4.9
COc1ccc(OCc2nnc(SCC(=O)N3c4ccccc4Sc4ccc(Cl)cc43)o2)cc1	x	n	n	15
COc1ccc(/C=C2/N=C(SC3CCOC3=O)N(c3cccc(OC)c3)C2=O)cc1 (stereo unspecified)	x	x	x	5.2
CCCCCCOC(=O)c1ccc(NC(=O)c2cc(OC)c(OC)c(OC)c2Br)cc1	x	n	n	4.9
C#CC[N+]1(CC#Cc2ccc(C)cc2)CCCCC1	x	x	x	n
Cc1cc(N2CCCC(C(=O)Nc3ccc4c(c3)CCC4)C2)n2ncnc2n1 (stereo unspecified)	n	n	82	n
CCCCCc1nc2sc3c(c2c(=O)n1NC(=O)c1ccc([N+](=O)[O-])cc1)CC(C)(C)OC3	x	x	x	n
COC(=O)c1ccc(/C=C/C(=O)c2ccc(OC)c(OC)c2)cc1	x	n	n	n
COc1ccc(CNC(=O)NC(C)(C)c2cccc(C(C)(C)NC(=O)NCc3ccc(OC)cc3)c2)cc1	x	x	x	n
Cc1ccc(NC(=S)Nc2ccc(C(C)C)cc2)cc1S(=O)(=O)N1CCCCCC1	x	x	x	n
CC(C)OC(=O)CSc1nnc2n1C(C)(C)Cc1ccccc1-2	x	n	n	181
CCN(CC)S(=O)(=O)c1ccc(OC)c(NC(=O)CSc2cc(C)ccc2C)c1	x	x	x	n
CC(Cc1cccs1)NC(=O)Nc1ccc(F)cc1 (stereo unspecified)	n	n	n	n
COc1ccccc1N(C)S(=O)(=O)c1ccc(C(=O)OCC(=O)NCCC2=CCCCC2)cc1	x	x	x	n
O=C(NC1CCCCCCC1)C1CCN(c2nc3ccccc3o2)CC1	n	n	93	n
CC1CCC/C(=C(\C#N)c2nc(-c3cc4ccccc4oc3=O)cs2)C1 (stereo unspecified)	x	x	x	5.2
COC(=O)/C(=C/Nc1ccccc1)[N+](=O)[O-]	n	n	n	n
CCN(CCNC(=O)C1CCN(Cc2nc(-c3cccc(Cl)c3)oc2C)CC1)c1ccccc1	n	n	90	n
CCN(CC)c1ccc(/C=C(\C#N)c2nc(-c3cccs3)c(NC(C)=O)s2)cc1	x	x	x	n
O=C(NCCc1ccccc1)C1CCN(c2nc3ccccc3o2)CC1	n	n	n	n
c1coc(C2Nc3cccc4cccc(c34)N2)c1	n	n	n	6.0
SMILES	MRP resist rev	sEH activator	sEH inh	MRP1 act
O=C(CC1SC(=O)N(c2ccccc2)C1=O)Nc1ccccc1 (stereo unspecified)	n	n	n	6.8
OC(COc1ccccc1)CSc1ncn[nH]1 (stereo unspecified)	n	n	n	n
O=Cc1c(C(=O)O)n(CC(=O)O)c2ccccc12	x	x	x	n
O=C(N/N=C\c1ccc(-c2ccc([N+](=O)[O-])cc2)o1)C1COc2ccccc2O1 (stereo unspecified)	x	x	x	n
COC(=O)/C(=C/Nc1ccc(O)cc1)[N+](=O)[O-]	n	n	n	5.2
Cn1nc(C(F)(F)F)c(C(=O)Nc2ccc(C(F)(F)F)cc2)c1Cl	x	n	n	6.2
Cc1cc(C(=O)OCC(=O)Nc2ccccc2[N+](=O)[O-])c2ccccc2n1	x	x	x	n
CNC[C@H](O)c1ccc(O)c(O)c1	x	x	x	7.1
COc1ccc(-c2c(C#N)c(N)nc3sc(C(=O)c4ccccc4)c(N)c23)cc1	x	x	x	12
O=C(N/N=C/c1c(O)ccc2ccccc12)c1[nH]ncc1Br	x	x	x	n
CCCCCCCOc1ccc(-c2ccc(C#N)cn2)cc1	x	x	x	5.1
CCCCCC(=O)Nc1ccc2oc(-c3cncc(Br)c3)nc2c1	n	n	82.4	n
COc1ccc(C(C)=O)cc1CSc1nnc(Nc2ccc(C)cc2C)s1	x	x	x	n
CCC(O)CNC(=O)NC(=C(Cl)Cl)c1ccc(C)c(F)c1 (stereo unspecified)	x	x	x	n
Cc1cc2nc(/N=C(\N)NC(=O)N3c4ccccc4Sc4ccccc43)nc(C)c2cc1C	x	x	x	11.6
Cc1ccc(S(=O)(=O)Nc2ccc3c(c2)c2c(n3S(=O)(=O)c3ccc(C)cc3)CCCC2=O)cc1	x	x	x	n
Oc1c(C(c2cccs2)N2CCN(c3cccc(Cl)c3)CC2)sc2ncnn12 (stereo unspecified)	n	x	x	11
COc1ccc(S(=O)(=O)Cc2ccc(C(=O)N3CCN(C4CCCCC4)CC3)o2)cc1	n	n	n	n
OCCN=C1CCCc2c1[nH]c1ccc(Br)cc21	x	n	n	5.2
O=c1c2c([nH]c3ccc(Br)cc13)CCCC2	n	x	x	x
